An excerpt weighted towards active compounds, which were near 10% of everything screened.
HP1b chromo inh: inhibitors of HP1-beta chromodomain binding to methylated histone tails. Potency, µM (highest dose often 114 µM), for inactives: at the top dose activity change, negative = inhibition, most hits filed as inhibitors. actives 0.56% (n = 390,000). P83916. AlphaScreen HP1-beta / biotin-H3K9me3 peptide binding; also: potency is read from the fitted curve at half-maximal effect; nearly all actives have a fitted effect of over 70% in size
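AlphaScreen: HP1-beta (50 nM) preformed 30 min with biotin-H3(1-18)K9me3 peptide (50 nM) in PBS pH 7.4, 0.01% Tween-20. Compound added for 30 min at RT, then streptavidin donor/nickel chelate acceptor beads (10 ug/mL) for 30 min.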
Six1-Eya2 inh: blocks human Six1 binding to Eya2; AlphaScreen GST-Six1/His-Eya2 binding, biochemical; stronger effect = lower value; activity change, % (no concentration beside the values); actives 0.56% (n = 360,000); Q15475+O00167; in the data active = activity change below about -65%; inconclusive = mostly about -30% to -63%; also: % is scaled to controls: 0 for no effect and ±100 for the full control effect
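Homogeneous AlphaScreen proximity assay pairing GST-Six1 with His-tagged Eya2 (added as 5X mix: 250 nM and 500 nM) in 50 mM Tris pH 8.0, 300 mM NaCl, 1 mM TCEP. Glutathione donor and nickel acceptor beads; 1 h, 37 °C, dark.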
BAZ2B inh: blocks human BAZ2B. AlphaScreen BAZ2B-H3K14Ac peptide displacement. actives 4.4% (n = 360,000). Potency, µM (top dose mostly 114 µM), for inactives: top-dose activity change, negative = inhibition, usual class: inhibitors. Q9UIF8; also: potency is read from the fitted curve at half-maximal effect; % is scaled to controls: 0 for no effect and ±100 for the full control effect; nearly all actives have a fitted effect of over 60% in size
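Compounds, titrated to a top concentration of 110 uM, were incubated 30 min at room temperature with preformed BAZ2B/acetyl-K14 H3 peptide complex (50 nM each). Proximity signal was measured by AlphaScreen after 20 min with beads.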
G9a block: inhibitors of human histone lysine methyltransferase G9a; Q96KQ7; G9a H3K9 monomethylation, AlphaScreen, 2 h; Potency, µM (doses to about 102 µM), for inactives: top-dose activity, negative = inhibition, actives largely listed as inhibitors; actives 8.8% (n = 350,000); AID 504332; also: potency is read from the fitted curve at half-maximal effect; % is scaled to controls: 0 for no effect and ±100 for the full control effect; nearly all actives have a fitted effect of over 75% in size
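G9a (20 nM) preincubated 15 min RT with compounds, then 500 nM biotinylated H3K9 peptide and 20 uM SAM added; 2 h RT reaction. Monomethyl-H3K9 product detected by AlphaScreen with anti-H3K9me1 antibody, streptavidin donor and anti-rabbit IgG acceptor beads.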
CtBP-E1A blk: inhibitors of CtBP/E1A interaction. activity change, % (test concentration not listed). actives 0.49% (n = 340,000). AlphaScreen GST-E1A/His-CtBP binding, 1536-well; stronger effect = lower value. AID 651724; in the data active = activity change below about -65%; inconclusive = mostly about -30% to -63%; also: % is scaled to controls: 0 for no effect and ±100 for the full control effect
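AlphaScreen with 125 nM GST-E1A and 125 nM His-CtBP (5X stocks) in Tris pH 8.0, 300 mM NaCl, BSA, Tween 20, TCEP. Compounds preincubated 2 h at 37 deg C, then glutathione donor/nickel acceptor beads added for 1 h at 37 deg C in dark.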
JMJD2A Tudor: JMJD2A Tudor domain (human) inhibition. actives 4.4% (n = 390,000). AlphaScreen JMJD2A-Tudor / H3K4me3 peptide binding. Potency, µM (top dose mostly 114 µM), inactives show top-dose activity change, negative = inhibition, actives largely listed as inhibitors. AID 504339. O75164; also: potency is read from the fitted curve at half-maximal effect; % is scaled to controls: 0 for no effect and ±100 for the full control effect; nearly all actives have a fitted effect of over 50% in size
Target sequence (O75164 whole entry, looked up, the tested form may be a part): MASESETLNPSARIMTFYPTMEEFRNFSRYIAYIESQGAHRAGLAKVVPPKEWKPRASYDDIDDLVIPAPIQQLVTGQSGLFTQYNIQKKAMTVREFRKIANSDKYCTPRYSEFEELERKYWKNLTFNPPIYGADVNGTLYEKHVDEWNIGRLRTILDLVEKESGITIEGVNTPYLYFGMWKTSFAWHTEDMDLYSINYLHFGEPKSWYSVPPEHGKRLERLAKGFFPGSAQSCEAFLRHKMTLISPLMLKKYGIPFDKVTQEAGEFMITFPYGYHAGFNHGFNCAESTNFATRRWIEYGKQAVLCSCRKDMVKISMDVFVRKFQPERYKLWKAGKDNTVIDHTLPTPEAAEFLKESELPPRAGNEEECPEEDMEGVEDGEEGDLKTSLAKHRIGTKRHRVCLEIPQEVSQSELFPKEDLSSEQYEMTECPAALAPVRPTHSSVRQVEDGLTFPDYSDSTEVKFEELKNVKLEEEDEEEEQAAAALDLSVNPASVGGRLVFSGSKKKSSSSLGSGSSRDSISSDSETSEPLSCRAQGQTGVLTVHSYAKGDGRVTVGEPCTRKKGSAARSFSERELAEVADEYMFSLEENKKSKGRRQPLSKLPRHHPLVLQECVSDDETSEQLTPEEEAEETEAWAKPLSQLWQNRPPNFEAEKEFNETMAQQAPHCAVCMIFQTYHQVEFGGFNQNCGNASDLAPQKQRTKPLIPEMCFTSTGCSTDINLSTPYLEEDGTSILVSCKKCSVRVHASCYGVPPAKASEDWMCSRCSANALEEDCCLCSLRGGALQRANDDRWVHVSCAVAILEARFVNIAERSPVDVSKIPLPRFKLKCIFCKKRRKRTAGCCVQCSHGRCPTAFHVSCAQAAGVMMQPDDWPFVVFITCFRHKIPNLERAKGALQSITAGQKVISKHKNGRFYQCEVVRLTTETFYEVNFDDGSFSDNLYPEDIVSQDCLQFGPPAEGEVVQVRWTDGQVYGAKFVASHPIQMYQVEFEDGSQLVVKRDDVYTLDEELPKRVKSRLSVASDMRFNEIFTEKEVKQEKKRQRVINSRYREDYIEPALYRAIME
An asterisk follows results filed as active; ? = inconclusive; · = no result given; [ ] = dose if it differs, or a comment. Unless noted, calls follow the shape of the dose curve; as a rule, active = well fitted inhibition curve with a large enough effect; inconclusive = small, poorly fitted or top-dose-only effect; inactive = no such curve, though single readings can be large or run the other way.

SMILES	HP1b chromo inh	Six1-Eya2 inh	BAZ2B inh	G9a block	CtBP-E1A blk	JMJD2A Tudor
O=[N+]([O-])c1cc(F)c2cccnc2c1O	10.7%	-87.9*	11.2µM*	8.91µM*	·	10µM*
CC(C)OCC1CO1 (centres undefined)	90.6%	15.4	-6.7%	8.0%[0.501 µM]	31.7	-15.9%
O=P(c1ccccc1)(c1ccccc1)c1nc(-c2ccccc2)oc1N1CCOCC1	-3.0%	-9.0	?	-0.1%[59 µM]	-11.7	-20.2%
C[C@H]1[C@@H](O)[C@@H](C)\C=C/C=C\C=C/C=C\C=C/C=C\C=C/[C@@H](O[C@H]2O[C@@H](C)[C@@H](O)[C@@H](N)[C@@H]2O)C[C@@H]2O[C@](O)(C[C@@H](O)C[C@@H](O)[C@@H](O)CC[C@@H](O)C[C@@H](O)CC(=O)O[C@H]1C)C[C@@H](O)[C@H]2C(=O)O (stereo in doubt)	·	·	·	8.7%[21.5 µM]	·	·
CC1(C)CC(=O)C(=CN2CCOCC2)C(=O)C1	47.9%	-5.2	-34.2%	35.5µM*	6.8	0.7%
COc1ccc(/C=N\Nc2ccccc2[N+](=O)[O-])c(C(=O)O)c1OC	1.0%	-20.9	?	·	-14.5	0.0%[11.4 µM]
CCOc1ccccc1OCCCn1c(-c2ccc(Cl)cc2)nc2ccccc2c1=O	42.4%	·	15.1%	-5.6%[59 µM]	·	-5.9%
CC(=O)Nc1c(C(N)=O)oc2ccc(Cl)cc12	29.3%	-7.4	-14.0%	-4.1%	-13.1	1.3%
COc1ccc(C[C@@H](NS(=O)(=O)c2ccc(C(=O)O)cc2)C(=O)O)cc1	·	·	-3.8%	-14.5%[12.7 µM]	·	-8.3%
Cc1cccc(C(=O)OCC(=O)c2ccc3c(c2)NC(=O)CO3)c1	32.4%	-3.0	·	·	2.6	-0.7%
Brc1ccc(-c2noc(COc3ccc4ccccc4c3)n2)o1	-0.2%	-5.5	?	44.7µM*	10.9	27.7%
CCCCCCOC(=O)C1(O)CC2OC1(C)n1c3ccccc3c3c4c(c5c6ccccc6n2c5c31)C(=O)NC4 (centres undefined)	·	·	·	26.0%[2.33 µM]	·	·
O=[N+]([O-])c1ccc(Cl)c2cccnc12	14.4%	-10.8	-2.7%	10.7%	-1.9	-15.6%
O=C(NC1CCSc2ccccc21)c1cc([N+](=O)[O-])ccc1N1CCOCC1 (centres undefined)	-11.7%	-10.0	-28.7%	56.2µM*	-0.5	-20.7%
O=c1[nH]c2ccc(NC(=S)Nc3ccccc3)cc2[nH]1	-14.3%	1.1	13.8%	44.7µM*	0.0	-9.0%[57.1 µM]
CC(C)c1ccccc1OCCCN1CCCC1	?	3.1	?	39.8µM*	·	31.6µM*
CCC(C(=O)Nc1nc(C)cs1)c1ccccc1 (centres undefined)	-14.9%	-1.0	1.9%	10.7%[59 µM]	-1.0	50.1µM*
Cc1cc(C)nc(SCC(=O)N/N=C/c2cccc([N+](=O)[O-])c2)n1	-23.6%	-2.3	5.5%	-23.3%	5.5	39.8µM*
Cn1c(/N=C/c2cccs2)nc2ccccc21	-4.7%	1.0	-12.1%	1.6%[12.7 µM]	3.5	-22.6%
CCN1CCC(N(Cc2cccc(OC)c2)C(=O)Nc2cccc(C)c2C)CC1	19.8%	·	-1.9%	-30.5%[59 µM]	·	-13.2%
COc1ccccc1C1C=C(c2ccccc2)Nc2nnnn21 (centres undefined)	33.8%	-0.8	8.3%	-25.9%[59 µM]	-0.1	-12.7%
Cc1ccccc1N1C(=O)c2cc(N)ccc2N/C1=C\F	·	·	·	-2.4%[12.7 µM]	·	·
Cc1nn(-c2ccccc2)c(C)c1/C=C/C(=O)OCC(=O)Nc1ccc(C(N)=O)cc1	39.1%	8.8	-5.9%	0.0%[12.7 µM]	·	-5.8%
CCOC(=O)c1cc(-c2ccccc2)n(-c2cccc(C(=O)Nc3cccc(C)c3)c2)c1C	22.5%	·	-26.9%	?	·	?
Cc1cc(C(=O)NNc2c(Cl)cccc2Cl)no1	42.4%	-1.7	-1.9%	28.2µM*	·	9.0%
SMILES	HP1b chromo inh	Six1-Eya2 inh	BAZ2B inh	G9a block	CtBP-E1A blk	JMJD2A Tudor
O=C(O)Cc1ccc(C(=O)CSc2ccccc2)s1	14.2%	2.8	50.1µM*	56.2µM*	·	56.2µM*
CCc1ccc(NS(=O)(=O)c2ccc3oc(=O)c4ncn(CC)c4c3c2)cc1	4.2%	·	?	10µM*	·	-24.7%
Cn1cnnc1SCC(=O)NNC(=O)c1ccc(Cl)cc1	19.2%	14.7	0.5%	16.9%	11.3	-3.4%
CCOC(=O)c1c(C)[nH]c(NC(=O)NNC(=O)c2ccccc2Cl)c1C	32.7%	3.3	4.2%	18.6%[2.33 µM]	-4.9	-15.7%
CCc1ccc(CNC(=O)C(CC)n2ccc3cc(S(=O)(=O)N4CCCCC4)ccc32)cc1 (centres undefined)	27.8%	·	-8.2%	-21.1%[59 µM]	·	2.8%
C=CCOc1ccc2c(c1)c(=O)cc(C(=O)O)n2CC	40.1%	10.6	-6.3%	44.7µM*	7.4	-13.4%
COCCn1cc(C(=O)NCc2cccs2)c2c3ccccc3n(C)c2c1=O	11.9%	1.1	6.2%	50.1µM*	2.6	-14.1%
C#CCn1cc(Cl)cc(C(=O)Nc2ccccc2)c1=O	29.1%	6.1	-0.3%	-9.4%	·	-12.0%
CCOC(=O)C1CCN(Cc2nc3ccc(Cl)cc3n2CCO)CC1	14.1µM*	1.0	44.7µM*	?	-3.1	1.12µM*
CCN(c1cccc(C)c1)c1ncnc2nc[nH]c12	56.7%	2.3	9.9%	-25.0%	6.2	-9.9%
COC1=C(Nc2ccc(OC)cc2)C(=O)c2ccccc2C1=O	22.4µM*	-75.3*	8.91µM*	10µM*	12.3	20µM*
CCc1ccc2nc(SCC(=O)N3CC(=O)Nc4ccccc43)c(C#N)cc2c1	?	-1.3	-5.7%	-6.3%[59 µM]	-6.3	50.1µM*
CC(O)(CC(=O)CC(=O)c1ccccc1)c1ccccc1 (centres undefined)	34.7%	4.6	·	·	-4.3	1.4%
Cc1nn(C)cc1C1Nc2ccccc2C(=O)N1O (centres undefined)	60.1%	4.7	9.8%	?	-1.2	-18.3%[57.1 µM]
COc1ccc(CCC(=O)Nc2ccc(C)c([N+](=O)[O-])c2)cc1	-25.7%	-19.8	?	10µM*	-16.2	?
CCCOc1ccc(C(=O)CCC(=O)Nc2ccc(N3CCN(C)CC3)cc2)cc1	-20.5%	-13.4	50.1µM*	?	-9.3	56.2µM*
Cc1ccc2c(CSc3nnc(C4CC4)n3N)cc(=O)oc2c1	33.7%	-2.5	21.4%	50.1µM*	11.6	-15.5%
